# In PubChem BioAssay AID1159580 (chemical genetic matrix, 2015):
# Where “and” joins values, the source holds several entries; their conditions need not be identical. Identical values can stand only once. Screen size: about 5,500 compounds; about 2,000 (36%) were called active. Not shown: some 18% with an inconclusive outcome. No stated cut-off is given here; in the data, active means normalized growth mostly below about 0.91 (no sharp cut-off); inconclusive means no clear call, values can overlap the other calls; inactive means mostly above about 0.92. The list shows a part of the results. Some structures have more than one record in an assay (separate samples or runs), and their calls can disagree.
# Assay: chemical genetic growth profiling, strain panel (AID 1159580);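 further: tested at 20 µM; growth read once vehicle control cultures reached saturation at 30 °C; 1 = growth at the plate median or of vehicle wells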
# Conditions: growth OD
smiles,measurement,setting,value
NCC(O)c1ccc(O)cc1 (stereo not given),normalized growth,"S. cerevisiae deletion strains, locus YKL009W, strain mrt4, stronger effect = lower value",1.01 (inactive)
same,normalized growth,"S. cerevisiae deletion strains, locus YKL068W, stronger effect = lower value",0.984 (inactive)
same,normalized growth,"S. cerevisiae deletion strains, locus YKL085W, strain MDH1 (second series), stronger effect = lower value",0.989 (inactive)
same,normalized growth,"S. cerevisiae deletion strains, locus YKL085W, strain MDH1, stronger effect = lower value",0.989 (inactive)
same,normalized growth,"S. cerevisiae deletion strains, locus YKL160W, strain elf1, stronger effect = lower value",0.998 (inactive)
same,normalized growth,"S. cerevisiae deletion strains, locus YKL190W, strain CNB1, stronger effect = lower value",1 (inactive)
same,normalized growth,"S. cerevisiae deletion strains, locus YKR001C, strain vps1, stronger effect = lower value",0.967 (inactive)
same,normalized growth,"S. cerevisiae deletion strains, locus YKR026C, strain gcn3, stronger effect = lower value",0.998 (inactive)
same,normalized growth,"S. cerevisiae deletion strains, locus YKR091W, strain srl3, stronger effect = lower value",0.999 (inactive)
same,normalized growth,"S. cerevisiae deletion strains, locus YLL001W, strain dnm1, stronger effect = lower value",1 (inactive)
same,normalized growth,"S. cerevisiae deletion strains, locus YLL026W, stronger effect = lower value",0.99 (inactive)
same,normalized growth,"S. cerevisiae deletion strains, locus YLL041C, strain sdh2, stronger effect = lower value",1.01 (inactive)
same,normalized growth,"S. cerevisiae deletion strains, locus YLR027C, strain aat2, stronger effect = lower value",0.993 (inactive)
same,normalized growth,"S. cerevisiae deletion strains, locus YLR039C, strain RIC1, stronger effect = lower value",1.02 (inactive)
same,normalized growth,"S. cerevisiae deletion strains, locus YLR058C, strain SHM2, stronger effect = lower value",0.995 (inactive)
same,normalized growth,"S. cerevisiae deletion strains, locus YLR102C, strain apc9, stronger effect = lower value",0.972 (inactive)
same,normalized growth,"S. cerevisiae deletion strains, locus YLR113W, strain HOG1, stronger effect = lower value",1.02 (inactive)
same,normalized growth,"S. cerevisiae deletion strains, locus YLR221C, strain rsa3, stronger effect = lower value",1 (inactive)
same,normalized growth,"S. cerevisiae deletion strains, locus YLR258W, strain gsy2, stronger effect = lower value",1.01 (inactive)
same,normalized growth,"S. cerevisiae deletion strains, locus YLR262C, strain YPT6 (second series), stronger effect = lower value",0.983 (inactive)
same,normalized growth,"S. cerevisiae deletion strains, locus YLR262C, strain YPT6, stronger effect = lower value",1.06 (inactive)
same,normalized growth,"S. cerevisiae deletion strains, locus YLR268W, strain sec22, stronger effect = lower value",0.922 (inactive)
same,normalized growth,"S. cerevisiae deletion strains, locus YLR320W, strain mms22, stronger effect = lower value",1.04 (inactive)
same,normalized growth,"S. cerevisiae deletion strains, locus YLR330W, strain CHS5, stronger effect = lower value",0.996 (inactive)
same,normalized growth,"S. cerevisiae deletion strains, locus YLR342W, strain FKS1 (second series), stronger effect = lower value",1.03 (inactive)
same,normalized growth,"S. cerevisiae deletion strains, locus YLR342W, strain FKS1, stronger effect = lower value",0.981 (inactive)
same,normalized growth,"S. cerevisiae deletion strains, locus YLR357W, strain rsc2, stronger effect = lower value",0.973 (inactive)
same,normalized growth,"S. cerevisiae deletion strains, locus YLR370C, strain arc18, stronger effect = lower value",1.01 (inactive)
same,normalized growth,"S. cerevisiae deletion strains, locus YLR371W, strain rom2, stronger effect = lower value",0.981 (inactive)
same,normalized growth,"S. cerevisiae deletion strains, locus YLR384C, strain iki3, stronger effect = lower value",1 (inactive)
same,normalized growth,"S. cerevisiae deletion strains, locus YLR418C, strain cdc73, stronger effect = lower value",0.967 (inactive)
same,normalized growth,"S. cerevisiae deletion strains, locus YML016C, strain PPZ1, stronger effect = lower value",0.998 (inactive)
same,normalized growth,"S. cerevisiae deletion strains, locus YML032C, strain rad52, stronger effect = lower value",0.962 (inactive)
same,normalized growth,"S. cerevisiae deletion strains, locus YML120C, strain ndi1, stronger effect = lower value",1.01 (inactive)
same,normalized growth,"S. cerevisiae deletion strains, locus YML124C, strain tub3, stronger effect = lower value",0.99 (inactive)
same,normalized growth,"S. cerevisiae deletion strains, locus YMR058W, strain fet3, stronger effect = lower value",1.02 (inactive)
same,normalized growth,"S. cerevisiae deletion strains, locus YMR078C, strain ctf18, stronger effect = lower value",0.968 (inactive)
same,normalized growth,"S. cerevisiae deletion strains, locus YMR125W, strain sto1, stronger effect = lower value",0.993 (inactive)
same,normalized growth,"S. cerevisiae deletion strains, locus YMR129W, stronger effect = lower value",1.01 (inactive)
same,normalized growth,"S. cerevisiae deletion strains, locus YMR205C, strain PFK2, stronger effect = lower value",0.994 (inactive)
same,normalized growth,"S. cerevisiae deletion strains, locus YMR223W, strain ubp8, stronger effect = lower value",0.997 (inactive)
same,normalized growth,"S. cerevisiae deletion strains, locus YMR231W, strain pep5, stronger effect = lower value",0.995 (inactive)
same,normalized growth,"S. cerevisiae deletion strains, locus YMR263W, strain SAP30, stronger effect = lower value",0.727 (active) and 1 (inactive)
same,normalized growth,"S. cerevisiae deletion strains, locus YMR307W, strain GAS1, stronger effect = lower value",0.985 (inactive)
same,normalized growth,"S. cerevisiae deletion strains, locus YNL067W, strain RPL9B, stronger effect = lower value",0.991 (inactive)
same,normalized growth,"S. cerevisiae deletion strains, locus YNL071W, strain lat1, stronger effect = lower value",1.01 (inactive)
same,normalized growth,"S. cerevisiae deletion strains, locus YNL128W, strain TEP1, stronger effect = lower value",0.993 (inactive)
same,normalized growth,"S. cerevisiae deletion strains, locus YNL153C, strain GIM3, stronger effect = lower value",0.991 (inactive) and 1.02 (inactive)
same,normalized growth,"S. cerevisiae deletion strains, locus YNL175C, strain NOP13, stronger effect = lower value",1.01 (inactive)
same,normalized growth,"S. cerevisiae deletion strains, locus YNL183C, strain NPR1, stronger effect = lower value",0.918 (inactive)
same,normalized growth,"S. cerevisiae deletion strains, locus YNL197C, strain WHI3, stronger effect = lower value",1.04 (inactive)
same,normalized growth,"S. cerevisiae deletion strains, locus YNL209W, strain ssb2, stronger effect = lower value",1.02 (inactive)
same,normalized growth,"S. cerevisiae deletion strains, locus YNL224C, strain SQS1, stronger effect = lower value",1.01 (inactive)
same,normalized growth,"S. cerevisiae deletion strains, locus YNL233W, strain BNI4, stronger effect = lower value",0.977 (inactive)
same,normalized growth,"S. cerevisiae deletion strains, locus YNL248C, strain rpa49, stronger effect = lower value",1.02 (inactive)
same,normalized growth,"S. cerevisiae deletion strains, locus YNL250W, strain rad50, stronger effect = lower value",0.976 (inactive)
same,normalized growth,"S. cerevisiae deletion strains, locus YNL271C, strain bni1, stronger effect = lower value",0.967 (inactive)
same,normalized growth,"S. cerevisiae deletion strains, locus YNL298W, strain CLA4, stronger effect = lower value",0.966 (inactive)
same,normalized growth,"S. cerevisiae deletion strains, locus YNL307C, strain MCK1, stronger effect = lower value",0.985 (inactive)
same,normalized growth,"S. cerevisiae deletion strains, locus YNL322C, strain KRE1 (second series), stronger effect = lower value",1 (inactive)
same,normalized growth,"S. cerevisiae deletion strains, locus YNL322C, strain KRE1, stronger effect = lower value",0.999 (inactive) and 1.02 (inactive)
same,normalized growth,"S. cerevisiae deletion strains, locus YNR049C, strain mso1, stronger effect = lower value",1 (inactive)
same,normalized growth,"S. cerevisiae deletion strains, locus YNR052C, strain pop2, stronger effect = lower value",0.982 (inactive)
same,normalized growth,"S. cerevisiae deletion strains, locus YOL006C, strain TOP1, stronger effect = lower value",0.943 (inactive)
same,normalized growth,"S. cerevisiae deletion strains, locus YOL012C, strain htz1",2.07 [resistant] (active)
same,normalized growth,"S. cerevisiae deletion strains, locus YOL147C, strain pex11, stronger effect = lower value",0.976 (inactive)
same,normalized growth,"S. cerevisiae deletion strains, locus YOR001W, strain rrp6, stronger effect = lower value",0.989 (inactive)
same,normalized growth,"S. cerevisiae deletion strains, locus YOR061W, strain CKA2, stronger effect = lower value",0.991 (inactive)
same,normalized growth,"S. cerevisiae deletion strains, locus YOR069W, strain VPS5, stronger effect = lower value",0.995 (inactive)
same,normalized growth,"S. cerevisiae deletion strains, locus YOR070C, strain gyp1, stronger effect = lower value",1 (inactive)
same,normalized growth,"S. cerevisiae deletion strains, locus YOR080W, strain dia2, stronger effect = lower value",0.985 (inactive)
same,normalized growth,"S. cerevisiae deletion strains, locus YOR083W, strain WHI5 (second series), stronger effect = lower value",1.01 (inactive)
same,normalized growth,"S. cerevisiae deletion strains, locus YOR083W, strain WHI5, stronger effect = lower value",0.977 (inactive)
same,normalized growth,"S. cerevisiae deletion strains, locus YOR106W, strain vam3, stronger effect = lower value",1.02 (inactive)
same,normalized growth,"S. cerevisiae deletion strains, locus YOR136W, strain idh2, stronger effect = lower value",0.982 (inactive)
same,normalized growth,"S. cerevisiae deletion strains, locus YOR144C, strain elg1, stronger effect = lower value",0.976 (inactive)
same,normalized growth,"S. cerevisiae deletion strains, locus YOR184W, strain ser1, stronger effect = lower value",0.971 (inactive)
same,normalized growth,"S. cerevisiae deletion strains, locus YOR231W, strain MKK1, stronger effect = lower value",1.01 (inactive)
same,normalized growth,"S. cerevisiae deletion strains, locus YOR265W, strain rbl2, stronger effect = lower value",1 (inactive)
same,normalized growth,"S. cerevisiae deletion strains, locus YOR270C, strain vph1, stronger effect = lower value",1.06 (inactive)
same,normalized growth,"S. cerevisiae deletion strains, locus YOR290C, strain snf2, stronger effect = lower value",1 (inactive)
same,normalized growth,"S. cerevisiae deletion strains, locus YOR316C, strain cot1, stronger effect = lower value",0.974 (inactive)
same,normalized growth,"S. cerevisiae deletion strains, locus YPL051W, strain arl3, stronger effect = lower value",0.995 (inactive)
same,normalized growth,"S. cerevisiae deletion strains, locus YPL055C, strain LGE1, stronger effect = lower value",1.02 (inactive) and 1.01 (inactive)
same,normalized growth,"S. cerevisiae deletion strains, locus YPL078C, strain atp4, stronger effect = lower value",1.01 (inactive)
same,normalized growth,"S. cerevisiae deletion strains, locus YPL106C, strain sse1, stronger effect = lower value",0.971 (inactive)
same,normalized growth,"S. cerevisiae deletion strains, locus YPL240C, strain hsp82, stronger effect = lower value",1 (inactive)
same,normalized growth,"S. cerevisiae deletion strains, locus YPL241C, strain CIN2, stronger effect = lower value",1 (inactive) and 1.01 (inactive)
same,normalized growth,"S. cerevisiae deletion strains, locus YPL256C, strain CLN2, stronger effect = lower value",0.97 (inactive)
same,normalized growth,"S. cerevisiae deletion strains, locus YPR119W, strain clb2, stronger effect = lower value",0.968 (inactive)
same,normalized growth,"S. cerevisiae deletion strains, locus YPR141C, strain kar3, stronger effect = lower value",0.976 (inactive)
same,normalized growth,"S. cerevisiae deletion strains, locus YPR163C, strain tif3, stronger effect = lower value",0.971 (inactive)
same,normalized growth,"S. cerevisiae deletion strains, locus YPR167C, strain met16, stronger effect = lower value",0.974 (inactive)
same,normalized growth,"S. cerevisiae deletion strains, strain wtn01, stronger effect = lower value",0.969 (inactive)
same,normalized growth,"S. cerevisiae strains, strain wild type, stronger effect = lower value",1 (inactive)
